Assay results reported in PubChem BioAssay AID1159580 (chemical genetic matrix, 2015).
The campaign covered roughly 5,500 compounds. About 2,000 (36%) were called active. Another 18% or so got no clear call; they are omitted. No stated cut-off is given here; in the data, active means normalized growth mostly below about 0.91 (no sharp cut-off); inconclusive means no clear call, values can overlap the other calls; inactive means mostly above about 0.92. The list shows a part of the results.

Assay: chemical genetic growth profiling, strain panel (AID 1159580);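 further: tested at 20 µM; growth read once vehicle control cultures reached saturation at 30 °C; 1 = growth at the plate median or of vehicle wells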
Conditions: S. cerevisiae deletion strains, growth OD
[1] = locus YDL101C, strain DUN1, stronger effect = lower value
[2] = locus YHR030C, strain SLT2, stronger effect = lower value

Measured: normalized growth

COc1ccc(Oc2ccc([N+](=O)[O-])cc2C(=O)O/N=C(/N)c2ccc(C(F)(F)F)cc2)cc1
inactive: locus YAR019C, strain CDC15, stronger effect = lower value 1 | locus YBL105C, strain PKC1, stronger effect = lower value 0.991 | locus YBR135W, strain CKS1, stronger effect = lower value 0.991 | locus YBR136W, strain MEC1, stronger effect = lower value 0.996 | locus YBR160W, strain CDC28, stronger effect = lower value 0.997 | locus YDL017W, strain CDC7, stronger effect = lower value 1 | locus YDL028C, strain MPS1, stronger effect = lower value 1 | [1] 0.988 | locus YDL108W, strain KIN28, stronger effect = lower value 0.99 | locus YDL132W, strain cdc53, stronger effect = lower value 0.982 | locus YDL214C, strain PRR2, stronger effect = lower value 1.01 | locus YDR052C, strain DBF4, stronger effect = lower value 1 | locus YDR054C, strain cdc34, stronger effect = lower value 0.99 | locus YDR226W, strain ADK1, stronger effect = lower value 0.987 | locus YDR477W, strain SNF1, stronger effect = lower value 0.999 | locus YER123W, strain YCK3, stronger effect = lower value 0.983 | locus YER133W, strain GLC7, stronger effect = lower value 1 | locus YFL009W, strain cdc4, stronger effect = lower value 0.998 | locus YFL029C, strain CAK1, stronger effect = lower value 1 | locus YFR003C, strain YPI1, stronger effect = lower value 1.01 | locus YFR019W, strain FAB1, stronger effect = lower value 1 | locus YFR028C, strain CDC14, stronger effect = lower value 0.998 | locus YGR040W, strain KSS1, stronger effect = lower value 1 | locus YGR052W, strain FMP48, stronger effect = lower value 1.01 | locus YGR092W, strain DBF2, stronger effect = lower value 1.03 | [2] 0.92 | locus YHR079C, strain IRE1, stronger effect = lower value 1 | locus YHR082C, strain KSP1, stronger effect = lower value 1.11 | locus YHR205W, strain SCH9, stronger effect = lower value 0.991 | locus YIL147C, strain SLN1, stronger effect = lower value 1 | locus YJL095W, strain BCK1, stronger effect = lower value 1 | locus YJL128C, strain PBS2, stronger effect = lower value 0.957 | locus YJL157C, strain FAR1, stronger effect = lower value 1.02 | locus YJR016C, strain ILV3, stronger effect = lower value 1 | locus YJR066W, strain TOR1 (second series), stronger effect = lower value 0.964 | locus YJR066W, strain TOR1, stronger effect = lower value 1.07 | locus YKL048C, strain ELM1, stronger effect = lower value 0.995 | locus YKL067W, strain YNK1, stronger effect = lower value 0.999 | locus YKL101W, strain HSL1, stronger effect = lower value 0.998 | locus YKL193C, strain SDS22, stronger effect = lower value 1 | locus YKL203C, strain TOR2, stronger effect = lower value 1.03 | locus YLR113W, strain HOG1, stronger effect = lower value 0.919 | locus YLR133W, strain CKI1, stronger effect = lower value 1.01 | locus YLR403W, strain SFP1, stronger effect = lower value 1.01 | locus YML070W, strain DAK1, stronger effect = lower value 1.01 | locus YMR001C, strain CDC5, stronger effect = lower value 1.01 | locus YMR205C, strain PFK2 (second series), stronger effect = lower value 0.989 | locus YMR277W, strain FCP1, stronger effect = lower value 1.01 | locus YNL006W, strain LST8, stronger effect = lower value 1 | locus YNL020C, strain ARK1, stronger effect = lower value 1.02 | locus YNL161W, strain CBK1, stronger effect = lower value 0.994 | locus YNL183C, strain NPR1, stronger effect = lower value 1.04 | locus YNL207W, strain RIO2, stronger effect = lower value 1 | locus YNL222W, strain SSU72, stronger effect = lower value 0.997 | locus YNL307C, strain MCK1 (second series), stronger effect = lower value 1 | locus YOL078W, strain AVO1, stronger effect = lower value 1 | locus YOL136C, strain PFK27, stronger effect = lower value 1.01 | locus YOR061W, strain CKA2, stronger effect = lower value 1.01 | locus YOR119C, strain RIO1, stronger effect = lower value 1.06 | locus YOR231W, strain MKK1, stronger effect = lower value 0.985 | locus YOR329C, strain SCD5, stronger effect = lower value 1 | locus YPL031C, strain PHO85, stronger effect = lower value 0.988 | locus YPL153C, strain RAD53, stronger effect = lower value 0.995 | locus YPL204W, strain HRR25, stronger effect = lower value 1.01 | locus YPL209C, strain IPL1, stronger effect = lower value 1 | locus YPL256C, strain CLN2, stronger effect = lower value 0.927 | locus YPR025C, strain CCL1, stronger effect = lower value 0.999 | locus YPR106W, strain ISR1, stronger effect = lower value 0.993 | locus YPR111W, strain DBF20, stronger effect = lower value 0.986 | strain NNK1, stronger effect = lower value 0.982 | strain TSCII, stronger effect = lower value 1

O=[N+]([O-])c1cc(C(F)(F)F)ccc1Oc1cc(C(F)(F)F)cc(C(F)(F)F)c1
inactive: locus YAL013W, strain DEP1, stronger effect = lower value 1.03 | locus YBR229C, strain ROT2, stronger effect = lower value 1 | [1] 1.04 | locus YDL134C, strain PPH21, stronger effect = lower value 0.982 | locus YDR150W, strain NUM1, stronger effect = lower value 1.02 | locus YEL061C, strain CIN8, stronger effect = lower value 1.03 | locus YGR078C, strain PAC10, stronger effect = lower value 1.01 | [2] 1.03 | locus YHR087W, strain rtc3, stronger effect = lower value 1.02 | locus YJR043C, strain POL32, stronger effect = lower value 0.996 | locus YJR075W, strain HOC1, stronger effect = lower value 1.01 | locus YLR039C, strain RIC1, stronger effect = lower value 1.02 | locus YLR058C, strain SHM2 (second series), stronger effect = lower value 0.982 | locus YLR085C, strain ARP6, stronger effect = lower value 1.01 | locus YLR262C, strain YPT6, stronger effect = lower value 0.992 | locus YML094W, strain GIM5, stronger effect = lower value 1.12 | locus YMR219W, strain ESC1, stronger effect = lower value 0.99 | locus YMR263W, strain SAP30, stronger effect = lower value 0.993 | locus YMR307W, strain GAS1, stronger effect = lower value 1.12 | locus YNL128W, strain TEP1, stronger effect = lower value 0.97 | locus YNL153C, strain GIM3, stronger effect = lower value 1.03 | locus YNL298W, strain CLA4 (second series), stronger effect = lower value 1.01 | locus YNL322C, strain KRE1, stronger effect = lower value 1 | locus YNR030W, strain Alg12, stronger effect = lower value 1.05 | locus YPL055C, strain LGE1, stronger effect = lower value 1.09 | locus YPL241C, strain CIN2, stronger effect = lower value 1.07 | locus YPR135W, strain CTF4, stronger effect = lower value 1.12
